Experimental data published in PubChem BioAssay (NCI).
This is part of a sample that, as a whole, favours compounds with a hit. Of some 79,000 tested, about 15% had one in any assay. Values without a mark were called inactive. The source made the active and inactive calls. No stated cut-off is given here; in the data, active means growth inhibition above about 70%; inactive means the rest.

What was measured:
[1] = NCI Yeast Anticancer Drug Screen. Data for the rad50 strain (AID 155);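 further: 0% = growth of vehicle-only cultures of the same strain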; conditions: S. cerevisiae rad50 strain growth inhibition, active compounds read high
How it was run: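 DNA repair mutant yeast, compound exposure, growth read-out; inhibition is taken relative to vehicle.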

[2] = NCI Yeast Anticancer Drug Screen. Data for the mec2-1 strain (AID 157); conditions: S. cerevisiae mec2-1 strain, active compounds read high
How it was run: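 Vehicle-treated cultures served as reference for growth inhibition of compound-exposed mec2-1 yeast.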

[3] = NCI Yeast Anticancer Drug Screen. Data for the sgs1 mgt1 strain (AID 161);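 further: 0% = growth of cultures given vehicle only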; conditions: S. cerevisiae sgs1 mgt1 strain, active compounds read high
How it was run: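 Test agents were incubated with a DNA-repair-mutant yeast strain. Growth was then read and compared against vehicle-treated controls.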

[4] = NCI Yeast Anticancer Drug Screen. Data for the cln2 rad14 strain (AID 165);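 further: 0% = growth equal to vehicle treated cultures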; conditions: S. cerevisiae cln2 rad14 strain, active compounds read high
How it was run: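 Each compound was tested on cln2 rad14 yeast. Inhibition of growth was calculated against vehicle-exposed controls.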

[5] = NCI Yeast Anticancer Drug Screen. Data for the bub3 strain (AID 167); conditions: S. cerevisiae bub3 mutant strain, active compounds read high
How it was run: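 In this screen, a yeast mutant lacking normal mitotic checkpoint function is challenged with compound. Relative growth versus vehicle gives the inhibition value.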

[6] = NCI Yeast Anticancer Drug Screen. Data for the mlh1 rad18 strain (AID 175); conditions: S. cerevisiae mlh1 rad18 strain growth inhibition, active compounds read high
How it was run: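 Vehicle-treated cultures served as the reference for growth inhibition in a yeast strain carrying DNA damage repair alterations exposed to each compound.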

[7] = at 5.0 µM (retest, dose inferred, filed as 0.5)
[8] = at 50.0 µM (retest, dose inferred, filed as 5.0)

SMILES | growth inhibition [1, 7] | growth inhibition [1, 8] | growth inhibition ([1]; at 50.0 µM) | growth inhibition [2, 7] | growth inhibition [2, 8] | growth inhibition ([2]; at 50.0 µM) | growth inhibition [3, 7] | growth inhibition [3, 8] | growth inhibition ([3]; at 50.0 µM) | growth inhibition [4, 7] | growth inhibition [4, 8] | growth inhibition ([4]; at 50.0 µM) | growth inhibition [5, 7] | growth inhibition [5, 8] | growth inhibition ([5]; at 50.0 µM) | growth inhibition [6, 7] | growth inhibition [6, 8] | growth inhibition ([6]; at 50.0 µM)
Oc1ccc(C(=C(Br)c2ccccc2)c2ccc(O)cc2)cc1 | 98% (active) | 98% (active) | 87.7% (active) | 99% (active) | 99% (active) | 91.5% (active) | 99% (active) | 99% (active) | 85.1% (active) | 99% (active) | 99% (active) | 89.5% (active) | 99% (active) | 99% (active) | 89.3% (active) | 99% (active) | 99% (active) | 85.3% (active)
O=C(NCCCCCN1CCC2(CCCCC2)CC1)C(c1ccccc1)C1CCCCC1 (configuration not stated) | -1% | 99% (active) | 99.6% (active) | -12% | 98% (active) | 99.6% (active) | 0% | 97% (active) | 99.7% (active) | 5% | 99% (active) | 99.2% (active) | -15% | 100% (active) | 99.6% (active) | 0% | 99% (active) | 99.7% (active)
CCCCc1c2c(nc3c1CC/C(=C\c1ccc([N+](=O)[O-])cc1)C3=O)CCCC2 | 92% (active) | 92% (active) | 88.5% (active) | 97% (active) | 94% (active) | 92.6% (active) | 38% | 92% (active) | 89.8% (active) | 97% (active) | 93% (active) | 88.1% (active) | 98% (active) | 91% (active) | 88.5% (active) | 96% (active) | 88% (active) | 89.6% (active)
COC(=O)C(O)(/C(=N\O)c1ccccc1)c1ccccc1 (configuration not stated) | 0% | 0% | 4.8% | 0% | -1% | 16.7% | 5% | 0% | 25.6% | -1% | -5% | 71.1% (active) | 0% | -8% | 29.1% | 0% | -2% | 8.35%
CC[C@@H]1O[C@@H]([C@@H]2CC[C@](O)([C@]3(C)CC[C@@H]([C@@H](C)[C@@]4(O)CC[C@H](C)[C@@H](C[C@@]5(O)O[C@@H]([C@@H](C)[C@H](O)C[C@H]6CC[C@H](C)[C@@H]([C@@H](C)C(=O)O)O6)CC[C@@H]5C)O4)O3)O2)CC[C@@]1(C)O | 10% | 90% (active) | 88.4% (active) | 34% | 94% (active) | 90.2% (active) | -9% | 92% (active) | 89.2% (active) | 58% | 92% (active) | 88.2% (active) | -14% | 93% (active) | 87.2% (active) | -18% | 93% (active) | 87.7% (active)
O=C(CN1CCOCC1)Nc1nc(-c2ccc(Cl)cc2)cs1 | 66% | 94% (active) | 79.6% (active) | 49% | 97% (active) | 53.8% | 60% | 99% (active) | 86.4% (active) | 46% | 90% (active) | 62% | 65% | 67% | 77.6% (active) | 76% (active) | 99% (active) | 85% (active)
CN(C)C(=S)/N=c1\ss/c(=N\C(=S)N(C)C)n1Cc1ccco1 | -2% | 2% | 12.2% | -2% | 0% | -10.7% | -2% | 4% | -2.7% | -4% | 3% | 9.1% | 0% | -1% | -3.05% | -1% | 2% | -3.15%
CCCCOc1ccc(CC(O)CN2CCCCC2C)cc1 (configuration not stated) | 22% | 49% | 75.2% (active) | 21% | 51% | 52.5% | 33% | 61% | 78% (active) | 36% | 57% | 73.7% (active) | 36% | 71% (active) | 85.6% (active) | 24% | 60% | 51%
CCC(=O)NC1=CCC(C(C)(C)C)CC1 (configuration not stated) | 2% | -4% | 10.2% | 1% | 4% | -5.55% | 1% | 4% | -0.5% | 4% | -4% | 7.9% | 9% | 18% | 42.5% | 0% | -1% | -5.45%
